# Bioassay records from PubChem BioAssay.
# Hits are enriched below; roughly 1.1% of the tested compounds scored in any of these assays.
# GalR3 antag: antagonists of human GalR3; O60755; HEK293 GalR3-CNG cAMP membrane potential fluorescence; galR3 body fused to GalR1 C-terminus; inhibition, % at 3 µM; 360,000 compounds, 0.44% hits; AID 651719;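 active means inhibition above the screen-wide average plus 3 SD, cut at about 13% in these data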;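 further: forskolin and galanin both at EC90 stimulate the cells; cAMP rise reported by CNG channel membrane potential dye signal; 0% = forskolin plus galanin with DMSO and 100% = forskolin alone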
# NCOA2 inhibitor: inhibits human steroid receptor coactivator 2 | inhibition, % at 9 µM | 370,000 compounds, 0.17% hits | HEK293 GAL4-SRC2 luciferase reporter, luminescence;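 active means inhibition above the mean inhibition of all tested compounds plus 3 SD, set per campaign, cut at about 52% in these data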;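 further: 0% = DMSO treated cells and 100% = cells given Gossypol at 36 µM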
# LRH-1 inv ag: suppresses constitutive activity of human LRH-1; 360,000 compounds, 0.13% hits; inhibition, % at 3.6 µM; O00482; HEK293T StAR-luciferase reporter, LRH-1 transfected, 24 h;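 active means inhibition above the mean inhibition of all tested compounds plus 3 SD, cut at about 73% in these data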;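 further: 0% = DMSO wells and 100% = reporter-only cells lacking LRH-1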
# Target sequence (O00482 whole entry, looked up): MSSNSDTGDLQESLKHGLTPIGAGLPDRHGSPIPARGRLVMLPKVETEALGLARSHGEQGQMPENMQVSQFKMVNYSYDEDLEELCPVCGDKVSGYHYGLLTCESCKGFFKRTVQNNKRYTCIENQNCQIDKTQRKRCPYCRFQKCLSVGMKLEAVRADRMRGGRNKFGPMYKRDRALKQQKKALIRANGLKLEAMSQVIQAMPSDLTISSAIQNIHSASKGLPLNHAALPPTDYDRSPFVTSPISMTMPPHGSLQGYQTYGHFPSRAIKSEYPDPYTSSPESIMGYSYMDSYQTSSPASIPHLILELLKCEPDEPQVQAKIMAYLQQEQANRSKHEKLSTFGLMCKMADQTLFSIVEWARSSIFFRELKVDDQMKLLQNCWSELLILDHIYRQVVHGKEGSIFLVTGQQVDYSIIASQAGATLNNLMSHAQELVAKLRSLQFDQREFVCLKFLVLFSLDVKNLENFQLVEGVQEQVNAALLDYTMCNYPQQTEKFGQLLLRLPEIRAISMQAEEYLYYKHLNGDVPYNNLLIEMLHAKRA
# NCOA1 inh: inhibits human SRC1 coactivator; Q15788; HEK293 GAL4-SRC1 luciferase reporter, luminescence; inhibition, % at 3.6 µM; 360,000 compounds, 0.12% hits; AID 588354;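 active means inhibition above the campaign mean plus 3 SD, with each screening campaign given its own cutoff, cut at about 60% in these data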;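 further: 0% = DMSO treated cells and 100% = gossypol at 36 µM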
# SRC3 inh: inhibits human SRC3 coactivator. AID 588352. HEK293 GAL4-SRC3 luciferase reporter, luminescence. inhibition, % at 3.6 µM. 360,000 compounds, 0.17% hits;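 active means inhibition above a per-campaign cutoff, the mean of all compounds plus 3 SD, cut at about 60% in these data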;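 further: 0% = DMSO-treated cells and 100% = gossypol-treated cells at 36 µM; higher means less SRC3-driven luciferase light from the GAL4 reporter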
# NR2F2 inh: NR2F2 (human) inhibition, primary screen; HEK293T NGFI-A luciferase reporter, luminescence; P24468; AID 686940; inhibition, % at 8.6 µM; 370,000 compounds, 0.7% hits;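 active means inhibition above a per-plate cutoff, mean inhibition of test wells between control levels plus 3 SD, cut at about 38% in these data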;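 further: cells cotransfected with COUP-TFII expression vector driving the NGFI-A reporter; 0% = median of COUP-TF2 test wells and 100% = reporter-only cells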
# Gal4-VP16 ctr: inhibits VP16 reporter, flagging COUP-TFII antagonist hits | inhibition, % at 8.5 µM | AID 687007 | 2,500 compounds, 25% hits | shares compounds with NR2F2 inh | HEK293 Gal4-VP16 luciferase reporter, luminescence; in the data active means inhibition above about 13%
# COUP-TFII conf: COUP-TFII (NR2F2) inhibition, confirmation assay; shares compounds with NR2F2 inh; HEK293 NGFI-A luciferase reporter, luminescence; inhibition, % at 8.5 µM; 2,500 compounds, 45% hits; AID 687008;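 active means mean inhibition over three repeats above a set limit taken from the earlier primary screen, cut at about 38% in these data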;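 further: 100% = cells given the luciferase reporter alone without the COUP-TF2 vector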
# The depositor's hits bear a star; . = no result shown; ! = a repeat was not active.
SMILES,GalR3 antag,NCOA2 inhibitor,LRH-1 inv ag,NCOA1 inh,SRC3 inh,NR2F2 inh,Gal4-VP16 ctr,COUP-TFII conf
O=C(c1ccccc1)N1CCC(c2nc(-c3ccc(S(=O)(=O)NCC4CCCO4)cc3)no2)CC1 (stereo not drawn),-2,13,12,9,10,18,.,.
Cc1ccc(-c2cn(-c3ccccc3)c3[n+]2CCCS3)cc1,1,29,69,28,4,55*,11,39*!
Cc1ccc(C(=O)O/N=C(\N)c2ccccn2)c(C)c1,-6,77*,72,57,70*,78*,65*,84*
Cc1c(C(=O)NCc2ccc(Cl)c(Cl)c2)sc(=O)n1Cc1ccc(S(C)(=O)=O)cc1,-3,13,13,5,-4,85*,-8,4
COC(=O)c1cc(N/C(N)=N/c2nc(C)cc(C)n2)cc(C(=O)OC)c1,-1,25,37,27,37,42*,-5,29
Cc1ccc(S(=O)(=O)N2O[C@@H](c3ccccc3)C[C@H]2CON2C(C)(C)CCCC2(C)C)cc1,.,.,.,.,.,15,.,.
CSC1SCC2C(=O)N(C)C(C(C)C)C(=O)OCC(NC(=O)c3cnc4ccccc4n3)C(=O)NC(C)C(=O)N(C)C1C(=O)N(C)C(C(C)C)C(=O)OCC(NC(=O)c1cnc3ccccc3n1)C(=O)NC(C)C(=O)N2C (stereo not drawn),-6,66*,96*,85*,86*,51*,29*,38*
CC1C/C(=C\c2cccnc2)C(=O)/C(=C/c2cccnc2)C1 (stereo not drawn),-10,80*,56,-199,11,96*,91*,105*
Cc1ccc2nc(NC(=O)c3ccccn3)sc2c1,-7,28,-7,-6,12,58*,10,28
COc1ccc(C2=Nn3c([n+](C)c4ccccc43)SC2)cc1,-3,-31,67,37,54,73*,10,65*
CCN(CC)C(=O)Cn1nc(Cc2ccncc2)c2ccccc2c1=O,.,-2,.,.,.,-22,.,.
O=C(CSc1nnc(-c2cccs2)o1)c1ccc(F)cc1,.,-40,.,.,.,-34,.,.
Cc1ccc(CNC(=O)C(=O)NCC2OCCN2S(=O)(=O)c2ccc(Br)cc2)cc1 (stereo not drawn),-4,8,24,-48,24,48*,-2,12
Cc1ccc(NC(=O)c2cc(S(=O)(=O)NCCC3=CCCCC3)ccc2F)cc1F,-6,21,28,22,27,40*,2,40*
O=C(N1CCC(C(O)(c2ccccc2)c2ccccc2)CC1)n1ncc(C(O)(c2ccccc2)c2ccccc2)n1,.,.,.,.,.,44*,0,11
COC1=C[C@H](C(=O)NCc2ccccc2)[C@H](C)[C@@H](c2ccccc2)CC1=O,.,-13,.,.,.,4,.,.
Cc1ccc(NC(=O)c2ccc(Nc3c([N+](=O)[O-])cc([N+](=O)[O-])cc3[N+](=O)[O-])cc2)cc1,-5,41,-1,-31,46,70*,3,47*
COC(=O)C1=C(C)N(Cc2ccc(C(F)(F)F)cc2)C(=NCc2ccccc2C(F)(F)F)NC1c1ccc(C(F)(F)F)cc1 (stereo not drawn),0,-2,.,.,.,-1,.,.
COc1cccc(CN2C(=O)C(C)N(C(=O)c3c(F)cccc3F)c3ccccc32)c1 (stereo not drawn),-11,5,-6,8,22,50*,8,19
O=C(Nc1ccccc1SC(=O)c1ccccc1)c1ccccc1,-5,-39,-10,-64,-74,-10,.,.
Fc1ccc(-c2nc3c4ccccc4ccn3c2Cc2ccccc2C(F)(F)F)cc1,.,.,-15,-13,-18,.,.,.
